Test results published in PubChem BioAssay AID1508602 (The Scripps Research Institute Molecular Screening Center, 2020).
Among all 650,000 compounds or so, about 6,800 (1%) were called active. The sample holds actives, similar compounds and a random draw of the others, so the mix is not that of the screen. Values without a mark were called inactive. No stated cut-off is given here; in the data, active means activation above about 4.9%; inactive means the rest.

target: G-protein coupled receptor 151 (Homo sapiens) (UniProt Q8TDV0); assay: activates the human receptor GPR151, primary screen, cell-based, PathHunter beta-arrestin, luminescence (AID 1508602); conditions: PathHunter beta-arrestin GPR151 cells, at 11.2 µM, stronger effect = higher value;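 further: 0% = median of compound wells and 100% = cells with positive control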
Sequence (Q8TDV0 whole entry, looked up): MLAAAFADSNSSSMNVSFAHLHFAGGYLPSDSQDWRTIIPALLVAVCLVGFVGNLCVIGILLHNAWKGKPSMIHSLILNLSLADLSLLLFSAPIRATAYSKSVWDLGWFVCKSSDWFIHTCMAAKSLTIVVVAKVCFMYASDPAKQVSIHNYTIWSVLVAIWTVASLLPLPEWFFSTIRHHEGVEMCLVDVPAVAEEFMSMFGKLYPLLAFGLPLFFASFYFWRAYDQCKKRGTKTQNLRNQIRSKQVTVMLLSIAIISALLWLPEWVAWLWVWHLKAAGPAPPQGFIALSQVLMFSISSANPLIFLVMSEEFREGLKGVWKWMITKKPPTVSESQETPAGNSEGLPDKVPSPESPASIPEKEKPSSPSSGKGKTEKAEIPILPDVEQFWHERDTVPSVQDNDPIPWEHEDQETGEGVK

For `COC(=O)[C@@H]1CC[C@H](C)[C@@H](c2ccc(C)cc2)N1C(=O)c1ccc(/C=N/O[C@H](C)c2cn([C@@H]3COC[C@H]3O)nn2)cc1`, the activation was 7.09% (active).
In the case of `CCSc1nc2sccn2c(=O)c1C(=O)NC(Cc1ccccn1)C(F)(F)F` (stereo unspecified), the activation is reported as 4.95% (active).
In the case of `CCOc1cc(C2C3=C(CCCC3=O)NC3=C2C(=O)CCC3)cc(Br)c1OCC`, the activation is reported as 5.4% (active).
In the case of `CCCCCCOC(=O)c1cc(C(=O)OCCCCCC)c(C)nc1C`, the activation is reported as 6.55% (active).
In the case of `O=C(Cn1c(NCCO)nc2ccccc21)c1ccc(Cl)cc1Cl`, the activation is reported as 7.58% (active).
`O=c1[nH]c(=S)[nH]c(O)c1C=Nc1ccc(F)c(Cl)c1` was tested, and the activation was 5.26% (active).
For `Cc1ccc(/C=C2/C(=O)NC(=O)N(c3ccccc3)C2=O)cc1[N+](=O)[O-]`, the activation was 7.87% (active).
In the case of `COc1nc(Nc2ccccc2)nc(-c2c(C)noc2C)n1`, the activation is reported as 5.15% (active).
`CCCn1ncc(CN2CCCC(N3CCC(CO)CC3)C2)c1C` (stereo unspecified) was tested, and the activation was 6.31% (active).
In the case of `O=C(NCCO)c1cnc(NC2CCN(Cc3ccccc3)CC2)s1`, the activation is reported as 7.19% (active).
In the case of `COc1ccc(-c2noc(-c3ccccc3Cl)n2)cc1`, the activation is reported as 6.08% (active).
In the case of `CC1(c2ccccc2NC(=O)c2ccc([N+](=O)[O-])cc2)CC1`, the activation is reported as 6.15% (active).

First: Cc1cc(N2C(=O)c3ccc(Oc4ccc(NC(=O)CSc5ccc(Cl)cc5)cc4)cc3C2=O)no1
Second: O=c1cc(-c2cc3cc(Cl)ccc3oc2=O)c2ccc(O)cc2o1
The activation of the first is higher: 1.59% for the first, -0.104% for the second.

Going from `O=C(NCCc1ccccn1)c1cn2ccsc2n1` to `COC(=O)c1cc(CNC(=O)c2cc3ncccn3n2)cc(NC(=O)Cc2ccsc2)c1`, the activation falls from 0.225% to -0.0871%.

First: CSc1nc2sccn2c(=O)c1C(=O)NC(C)CO (stereo unspecified)
Second: CC(C)[C@@H](N)Cn1nc(-c2cccs2)ccc1=O
The activation of the first is lower: -0.408% for the first, 0.507% for the second.

Compared with `CCCCN(C)CCCN(Cc1ccco1)C(=S)Nc1ccc(Cl)c(C)c1`, `CCCCc1ccc(NC(=O)COC(=O)c2ccc([N+](=O)[O-])o2)cc1` is lower in activation: -0.264% for the first, -2.13% for the second.

Compared with `COc1cccc(CCNC(=O)CCc2nnc(COc3ccccc3)o2)c1`, `CCCNC(=O)c1cc(NC2CCN(Cc3ccccc3)CC2)nc2ccccc12` is higher in activation: -0.583% for the first, 0.365% for the second.

First: CSCCNc1nc2nonc2nc1NC1CC1
Second: COc1nc(Nc2ccccc2)nc(-c2ccc(C(=O)NC3CC3)cc2)n1
The activation of the first is lower: 0.51% for the first, 0.979% for the second.

First: O=C1OC(c2ccc(Br)cc2)=N/C1=C\c1cc(Br)cs1
Second: COc1ccc(-c2noc(-c3ccc(Br)cc3)n2)cc1
The activation of the first is higher: -0.409% for the first, -0.475% for the second.

First: CCOc1cc(C2C3=C(CCCC3=O)NC3=C2C(=O)CCC3)ccc1OCc1ccc(F)cc1
Second: COc1cc(C2C3=C(CCCC3=O)NC3=C2C(=O)CCC3)cc(Cl)c1O
The activation of the first is lower: -0.184% for the first, 1.16% for the second.

Going from `Fc1ccc(C2Oc3ccc(Cl)cc3C3CC(c4cccs4)=NN32)cc1` (stereo unspecified) to `Cc1ccc(-c2nc(-c3ccccc3Cl)no2)cc1`, the activation rises from 0.238% to 0.675%.

Going from `Cc1nn(-c2ccccc2)c(C)c1/C=N/n1c(=S)[nH]nc(C)c1=O` to `Cc1ccc(N=Cc2c(O)[nH]c(=S)[nH]c2=O)cc1C`, the activation rises from -0.643% to 0.392%.

Compared with `CCCCCCOC(=O)c1ccc(-c2ccc(-c3ccc(C(=O)OCCCCCC)cc3)cc2)cc1`, `CN(C)c1ccc(NC(=O)c2ccc([N+](=O)[O-])cc2)c2ccccc12` is higher in activation: -1.7% for the first, 2.25% for the second.

Going from `CCOC(=O)c1cc2cccnc2nc1C` to `CCSc1nnc(CC(N)=O)c2ccccc12`, the activation falls from 0.721% to -0.522%.

Compared with `Cc1ccccc1-c1cccc(CN2CCC(=O)N(C)CC2)c1`, `O=C(NC1CCN(Cc2ccccc2)CC1)c1ccc(-c2ccccc2)s1` is higher in activation: 0.112% for the first, 0.522% for the second.

First: CCn1c(NCCO)nc2ccccc21
Second: O=C(Cn1c(NCCCO)nc2ccccc21)c1ccccc1
The activation of the first is higher: 1.96% for the first, -1.59% for the second.

Going from `Cc1cc(Br)ccc1OCC(=O)N1CCN(C=O)CC1` to `CC1CCCN(C(=O)NCc2noc3ccccc23)C1` (stereo unspecified), the activation rises from -1.7% to -1.14%.

First: COC(=O)c1c(NC(=O)/C(C#N)=C/c2cccs2)sc2c1CCCC2
Second: Cn1ccnc1SCc1cc(=O)c(OC(=O)c2c(F)cccc2F)co1
The activation of the first is lower: -2.04% for the first, 3.4% for the second.

First: Nc1cccc(N=Cc2c(O)[nH]c(=S)[nH]c2=O)c1
Second: Cc1cccc(N(C)C(=O)C2CCCN(S(=O)(=O)c3c(C)noc3C)C2)c1 (stereo unspecified)
The activation of the first is lower: -0.879% for the first, 0.213% for the second.

Going from `O=C(Nc1ccccc1[N+](=O)[O-])c1ccc2ccccc2n1` to `CC(C)CNC(=O)c1ccccc1NC(=O)c1ccc([N+](=O)[O-])cc1`, the activation rises from 0.441% to 1.87%.

Compared with `COc1ccc(/C=C2\C(=O)NC(=O)N(c3ccc([N+](=O)[O-])cc3)C2=O)cc1OC`, `O=C1NC(=O)N(c2cccc(Br)c2)C(=O)/C1=C/c1cccc([N+](=O)[O-])c1` is higher in activation: -0.83% for the first, 1.88% for the second.

Going from `CC1CCN(C(=O)C2CCCN2c2nnc(N3CCCC3=O)s2)CC1` (stereo unspecified) to `Cc1c(CN2CCCC(N3CCC(CO)CC3)C2)c(=O)n(-c2ccccc2)n1C` (stereo unspecified), the activation falls from 0.834% to -1.54%.

Going from `CC(C)(C)OC(=O)N1CCC[C@H]1C(=O)c1cccnc1` to `CCc1ccc(-c2nc(CSCC(=O)NC(C)(C)C)c(C)o2)cc1`, the activation falls from 0.241% to -0.321%.

First: O=C(NCCCN=C1NS(=O)(=O)c2ccccc21)c1ccc(Cl)c(Cl)c1
Second: COc1nc(Nc2ccccc2)nc(-c2csc3ccccc23)n1
The activation of the first is higher: -0.637% for the first, -0.667% for the second.

Compared with `CCCn1ncc(CN2CCN(C3CCN(C(C)C)CC3)C(CCO)C2)c1C` (stereo unspecified), `O=C(C1CC12CCN(Cc1c(F)cccc1F)CC2)N1CCN(Cc2ccccc2)CC1` (stereo unspecified) is lower in activation: 1.43% for the first, -0.828% for the second.

Going from `Cc1ccc(OCC(=O)Nc2nncs2)cc1` to `Cc1ccc(Cn2cc(C#N)c([N+](=O)[O-])n2)cc1`, the activation rises from 0.547% to 2.65%.

Compound `CCOc1ccc(-n2c(C)cn3c4c(=O)n(CC(C)C)c(=O)n(C)c4nc23)cc1` has an activation of 0.368%.
